Source: PubChem BioAssay AID686979 (National Center for Advancing Translational Sciences (NCATS), 2013)
Out of some 420,000 compounds screened, about 50,000 (12%) were called active. Entries that show only a call come without a potency. Another 26% or so got no clear call; they are omitted. The sample holds actives, similar compounds and a random draw of the others, so the mix is not that of the screen. Values without a mark were called inactive. The call rests on the fitted dose curve; in most records, active means well fitted inhibition curve with a large enough effect; inconclusive means small, poorly fitted or top-dose-only effect; inactive means flat fitted curve, though single readings scatter.
Potency means the concentration at half of the fitted maximal effect.

Assay: qHTS for Inhibitors of human tyrosyl-DNA phosphodiesterase 1 (TDP1): qHTS in cells in presence of CPT; further: nearly all actives have a fitted effect of over 55% in size
Details: chicken DT40 Tdp1-/-;hTDP1 cells + 20 nM CPT, ATP luminescence, 48 h; series mostly up to 46.2 µM
Procedure, shortened: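 Chicken DT40 Tdp1-/- cells complemented with human TDP1, 400 cells/well, exposed to compounds plus 20 nM camptothecin for at least 48 h at 37 C; viability read as ATP content by CellTiter-Glo luminescence.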
For `O=C(O)C1CCCN(CCC=C(c2ccccc2)c2ccccc2)C1` (stereo not given), the Potency was “inactive”.
In the case of `CCCCCn1c(CCCNC(=O)c2ccccc2OC)nc2ccccc21`, the Potency was 20.6 µM (active).
With `COC(C[C@@H](O)C[C@@H](O)[C@H](C)OCc1ccccc1)OC` the Potency was “inactive”.
With `CC(=O)c1c(C)oc2ccc(NS(=O)(=O)c3ccccc3)cc12` the Potency was “inactive”.
For `Cn1cc(CNC(=O)c2ccc(OC3CCN(Cc4ccccn4)CC3)cc2)cn1`, the Potency was “inactive”.
With `COc1ccc(C(=O)CSc2nccc(=O)[nH]2)cc1` the Potency was “inactive”.
With `O=S(=O)(Nc1ccccc1)c1ccc(NS(=O)(=O)c2cccs2)cc1` the Potency was “inactive”.
For `COc1ccc(/C=C/C(=O)NC(=S)N2CCCC(C(N)=O)C2)cc1` (stereo not given), the Potency was “inactive”.
For `Cc1[nH]c2ccc(C(=O)N3CCN(C)CC3)cc2c1C`, the Potency was “inactive”.
With `COc1ccc(N2CCC(N3CCN(C)C(CCO)C3)CC2)cc1` (stereo not given) the Potency was “inactive”.
With `CC1COc2ccccc2N1C(=O)c1cccnc1Cl` (stereo not given) the Potency was “inactive”.
In the case of `COc1ccccc1C1=CC(=O)C[C@H](c2ccc(F)cc2)C1`, the Potency was “inactive”.
For `C1CC1Cc1noc(CN2CCN(CC3CC3)CC2)n1`, the Potency was “inactive”.
For `OCC1(CCOc2ccccc2)CCN(Cc2cn[nH]c2-c2ccccc2)CC1`, the Potency was “inactive”.
For `Cc1ccsc1CN(C(=O)c1oc2ccc(Br)cc2c1C)C1CCS(=O)(=O)C1` (stereo not given), the Potency was 9.2 µM (active).
In the case of `Cn1c(N)c(C(=O)COC(=O)C23CC4CC(CC(C4)C2)C3)c(=O)n(C)c1=O`, the Potency was “inactive”.
With `CC(=O)c1cccc(-c2cnc3c(NC=O)cc(-c4ccc(N(C)C)cc4)cn23)c1` the Potency was 7.31 µM (active).
For `O=C1[C@@H](c2ccccc2)[C@@H](c2ccccc2)N1c1cccnc1`, the Potency was 16.4 µM (active).
With `COc1cccc(CNC(=O)CSc2c3c(nc4cc(Cl)ccc24)CCCC3)c1` the Potency was 23.1 µM (active).
In the case of `NC(=O)c1ccc(Nc2ccc3c(c2)CCC3)c([N+](=O)[O-])c1`, the Potency was “inactive”.
For `C=CC[C@@H](CC(=O)N[C@H](CO)Cc1ccccc1)C(=O)N[C@H](C)COC(=O)[C@@H](CC=C)Cc1ccc(F)cc1`, the Potency was 20.6 µM (active).
For `COC(=O)C1(CCSC)NC(c2ccc(OC)cc2OC)C2C(=O)N(c3cccc(C(C)=O)c3)C(=O)C21` (stereo not given), the Potency was “inactive”.
In the case of `Cc1ncc([N+](=O)[O-])n1CCOC(=O)c1ccc(Br)cc1`, the Potency was “inactive”.
In the case of `CC(=O)c1ccc(N2CCN(c3nc4c(S(=O)(=O)c5ccccc5)nnn4c4ccc(Cl)cc34)CC2)cc1`, the Potency was “inactive”.
In the case of `CC(=O)C1=C(C)NC(=O)NC1c1cc(Br)ccc1OCC#N` (stereo not given), the Potency was “inactive”.
For `Cc1cc(C)c(C)c(S(=O)(=O)N[C@@H](C)C(=O)OC(C)C(=O)NC(N)=O)c1C` (stereo not given in full), the Potency was “inactive”.
For `CC1CCCC(N2CCN(C(=O)c3ccc(F)cc3)CC2)C1` (stereo not given), the Potency was “inactive”.
With `COc1ccc(-n2c(C)nc3c(cnn3-c3ccccc3)c2=O)cc1` the Potency was 29.1 µM (active).
With `CC(C)OCCCNc1nc2c(c(=O)n(Cc3ccccc3F)c(=O)n2C)n1C` the Potency was “inactive”.
With `Cc1noc(C)c1S(=O)(=O)Nc1cc(C(F)(F)F)ccc1N1CCOCC1` the Potency was “inactive”.
For `Cc1ccc(NC(=O)CSc2nnc3[nH]c(=O)cc(C)n23)cc1Cl`, the Potency was “inactive”.
For `CO/N=C/c1cn(-c2ccc(Cl)cc2)nn1`, the Potency was “inactive”.
In the case of `CCOc1ccc(S(=O)(=O)Nc2nc3cc(OC)ccc3s2)cc1`, the Potency was “inactive”.
With `CCCCN(CCCC)CCNC(=O)CN1C(=O)COc2ccc(S(=O)(=O)N3CCOCC3)cc21` the Potency was “inactive”.
For `CCn1c2ccccc2c2cc(NC(=O)COC(=O)c3cc(S(=O)(=O)N4CCCCC4)ccc3Cl)ccc21`, the Potency was “inactive”.
In the case of `O=C(NC(Cc1ccccc1)C(=O)O)/C(=C\c1ccccc1)NC(=O)c1ccco1` (stereo not given), the Potency was “inactive”.
In the case of `O=C(CSc1cccc2cccnc12)N/N=C/c1cccnc1`, the Potency was 23.1 µM (active).
With `O=c1nc(NO)ccn1C1CCCO1` (stereo not given) the Potency was “inactive”.
For `Cc1cccc(-n2c(SCC(N)=O)nc3c(c2=O)C2(CCCCC2)Cc2ccccc2-3)c1`, the Potency was “inactive”.
In the case of `CSc1ccc(C(=O)C2CCCN(C(=O)c3ccc(C)nc3)C2)cc1` (stereo not given), the Potency was 20.6 µM (active).
With `COc1cccc(CC(=O)OCC(=O)NCc2ccc3c(c2)OCO3)c1` the Potency was “inactive”.
In the case of `Cc1ccc(NC(=O)c2cnc(SCC(=O)NCC3CCCO3)n(C)c2=O)cc1` (stereo not given), the Potency was 11.6 µM (active).
For `OC(COc1ccc2ccccc2c1)CN1CCOCC1` (stereo not given), the Potency was “inactive”.
For `Cc1cc(C)c2c3c(sc2n1)C(c1ccccc1)C(C#N)=C(N)O3` (stereo not given), the Potency was “inactive”.
For `CCCCN(C(=O)CCNC(=O)NC12CC3CC(CC(C3)C1)C2)c1c(N)n(CCCC)c(=O)[nH]c1=O`, the Potency was “inactive”.
For `CN(C)S(=O)(=O)c1ccc(N2CCCC2=O)c([N+](=O)[O-])c1`, the Potency was “inactive”.
With `C[C@H]1COc2cc(N3CCSCC3)ccc2S(=O)(=O)N1` the Potency was “inactive”.
In the case of `Cc1ccc(-c2nc3ccc(Br)cn3c2Cc2ccccc2C(F)(F)F)cc1`, the Potency was 16.4 µM (active).
With `CC(OC(=O)CN1C(=O)c2ccccc2C1=O)C(=O)c1ccccc1` (stereo not given) the Potency was “inactive”.
For `CC(C)(O)C1=C[N+](=O)CC=C1`, the Potency was “inactive”.
In the case of `O=C(Nc1ccccc1C(=O)Nc1ccncc1)c1ccc([N+](=O)[O-])cc1`, the Potency was “inactive”.
With `Cc1c(S(=O)(=O)NC(C)c2ccccc2)c(=O)n(C)c(=O)n1C` (stereo not given) the Potency was “inactive”.
For `COc1ncc2nc(-c3ccc(Cl)cc3)c(=O)n(C)c2n1`, the Potency was “inactive”.
In the case of `Cc1ccc(Cl)cc1NC(=O)CN1CCN(S(=O)(=O)N2CCOCC2)CC1`, the Potency was “inactive”.
With `CSc1nc2nc(-c3cccc(C(F)(F)F)c3)ccn2n1` the Potency was “inactive”.
In the case of `O=C(CN1CCCCCC1)NCCN1C(=O)S/C(=C\c2ccccc2Cl)C1=O`, the Potency was “inactive”.
With `COc1cc(Cl)c(NC(=O)C(NS(=O)(=O)c2cccs2)C(C)C)c(OC)c1` (stereo not given) the Potency was “inactive”.
In the case of `Cc1nn(-c2ccccc2)c(C)c1NC(=O)COC(=O)c1cc(Cl)ccc1O`, the Potency was “inactive”.
For `CC(C)C1=CC2=CC[C@H]3[C@](C)(C(=O)O)CCC[C@]3(C)C2CC1` (stereo not given in full), the activity change, negative = growth inhibition was 26.1% [at 9.04 µM].
With `COc1ccccc1C(=O)OCC(=O)NCCNC(=O)COC(=O)c1ccccc1OC` the Potency was “inactive”.
For `CCCc1cc(C(=O)Nc2ccc(Cl)cn2)cs1`, the Potency was “inactive”.
For `CCn1cc(C(=O)N(C)Cc2ccccc2)c(=O)c2cc(S(=O)(=O)N3CCCCCC3)ccc21`, the Potency was “inactive”.
With `O=C(Nc1ccc(F)c([N+](=O)[O-])c1)C1CCCO1` (stereo not given) the Potency was “inactive”.
In the case of `COc1ccccc1CNC(=O)CCCn1c(=O)c2ccccc2n(CC(=O)NC2CCCC2)c1=O`, the Potency was “inactive”.
In the case of `CCC(=O)N1CCc2cc(S(=O)(=O)NCCC(=O)Nc3cccc(C)c3C)ccc21`, the Potency was “inactive”.
In the case of `CCc1ccc2c(c1)C1(NN=C(c3ccccc3)S1)C(=O)N2` (stereo not given), the Potency was 2.91 µM (active).
With `COc1ccc(OCc2n[nH]c(=S)n2N)cc1` the Potency was 18.4 µM (active).
For `COc1ccc(/C=N/Nc2nc3ccccc3o2)cc1OC`, the Potency was “inactive”.
In the case of `CCOC(=O)Cn1c2c(c(-c3ccccc3OC)cc1=O)CCCC2`, the Potency was “inactive”.
In the case of `COC(=O)Cc1cnc(NC(=O)CSc2nc(C(C)C)cc(=O)[nH]2)s1`, the Potency was “inactive”.
In the case of `Cc1nc2cc(C(F)(F)F)ccc2n1CCNc1nc(-c2cc(Cl)c(N)c(Cl)c2)cs1`, the Potency was 23.1 µM (active).
With `Cc1c(O)cc2c(c1C)O[C@](C)(CCC[C@H](C)CCC[C@H](C)CCCC(C)C)CC2` the Potency was “inactive”.
For `COc1ccc(C2C(=O)N(C3CCCCCC3)CC(=O)N2CCc2ccc(Cl)cc2)cc1OC` (stereo not given), the Potency was 23.1 µM (active).
For `COCCCn1c(=O)/c(=C/c2ccccc2OC(C)C)s/c1=C(\C#N)C(=O)Nc1ccc(C(=O)O)cc1`, the Potency was 20.6 µM (active).
For `O=C(CC1Oc2ccccc2NC1=O)NCc1ccc(F)cc1` (stereo not given), the Potency was “inactive”.
With `CCSc1nnc(SCC(=O)NNC(=O)c2ccccc2F)s1` the Potency was “inactive”.
For `CCC1S/C(=N/N=C/c2ccco2)NC1=O` (stereo not given), the Potency was “inactive”.
With `CCOC(=O)C1CCCN(C(=O)c2ccc(N(C)C)cc2)CC1` (stereo not given) the Potency was “inactive”.
With `O=C(c1cccc(-n2cccc2)c1)N1CCN(S(=O)(=O)c2ccc(F)cc2)CC1` the Potency was “inactive”.
For `CCOC(=O)C1CCCN(C(=O)c2ccc3c(c2)sc2nc(-c4ccc(CC)cc4)cn23)C1` (stereo not given), the Potency was 4.11 µM (active).
For `O=C(CC12CC3CC(CC(C3)C1)C2)Nc1ccc2c(c1)COC2=O`, the Potency was 13 µM (active).
For `CC(C)C[C@H]1CNC(=O)C(=O)N1C[C@@H]1CCCN1C[C@H](Cc1ccccc1)N1C[C@H](CC(C)C)N(CC2CCCCCC2)C(=O)C1=O`, the Potency was “inactive”.
In the case of `Cc1noc(C)c1CSCC(=O)Nc1nc2ccc(Oc3ccccc3)cc2s1`, the Potency was “inactive”.
In the case of `COc1ccc2c(CC(=O)NNC(=O)c3ccccc3F)coc2c1`, the Potency was “inactive”.
With `O=C(NC1CCCC1)C(c1c(F)cccc1Cl)N(C(=O)c1csnn1)C1CC1` (stereo not given) the Potency was “inactive”.
With `CCOC(=O)CNC(=O)CSc1ncccc1-c1nc2ccccc2[nH]1` the Potency was “inactive”.
In the case of `Cn1c(SCC(=O)Nc2nccs2)nnc1-c1cccnc1`, the Potency was “inactive”.
For `O=C(NCCCNc1ccc([N+](=O)[O-])cc1Cl)c1ccccc1F`, the Potency was “inactive”.
For `CC(CC(=O)N1CCN(c2ccccc2)CC1)S(=O)(=O)c1ccc2c(c1)NC(=O)CS2` (stereo not given), the Potency was 23.1 µM (active).
For `CCc1ccc(NC(=O)CN2C(=O)COc3ccc(S(=O)(=O)N4CCCC4)cc32)cc1`, the Potency was “inactive”.
With `COC(=O)C[n+]1cccc2ccccc21` the Potency was “inactive”.
In the case of `Cc1ccc(NC(=O)c2ccn(C(=O)Nc3ccccc3)n2)c(C)c1`, the Potency was “inactive”.
With `Nc1ccc(C(=O)N2CCN(S(=O)(=O)c3ccc(Cl)cc3)CC2)cc1[N+](=O)[O-]` the Potency was “inactive”.
For `O=C(CSc1nc2c(c(=O)[nH]1)CN(Cc1ccc(F)cc1)CC2)Nc1ccccc1Cl`, the Potency was “inactive”.
For `COc1ccc(C(=O)NC(Cc2ccc(OC(=O)c3ccc(OC)cc3)cc2)C(=O)O)cc1` (stereo not given), the Potency was “inactive”.
For `Cc1cc(C(=O)Nc2cccc(C(F)(F)F)c2)c2c(C)nn(-c3cccc(F)c3)c2n1`, the Potency was 18.4 µM (active).
For `Cc1cc(C)cc(NC(=O)NCc2ccccn2)c1`, the Potency was “inactive”.
For `COc1ccccc1C1CN(Cc2ccccc2O)Cc2ccccc2O1` (stereo not given), the activity change, negative = growth inhibition was -2.83% [at 9.04 µM].
In the case of `CCOc1ccc(CNC(=O)CCc2c(C)nn(-c3ccc(N4CCCCC4)nn3)c2C)cc1`, the Potency was 25.9 µM (active).
For `CC(C)CC(=O)N1CCN(Cc2cccc(Cl)c2)CC1`, the Potency was “inactive”.
With `CCc1ccc[n+](-c2nc([O-])sc2C=O)c1` the Potency was “inactive”.
With `CC(C)Oc1ccc(Cc2n[nH]c(=S)n2Cc2ccccc2)cc1Cl` the Potency was “inactive”.
For `CC(=O)c1ccc(OCC(=O)N(C)C2CCS(=O)(=O)C2)cc1` (stereo not given), the Potency was “inactive”.
With `O=C1Nc2ccc(Br)cc2/C1=N/N=C/C1=C(N2CCOCC2)C(=C\c2ccccc2)/CC1` the Potency was 16.4 µM (active).
For `CCOc1cc(/C=C(\C#N)c2nc(-c3cccs3)c(NC(C)=O)s2)ccc1O`, the Potency was 2.31 µM (active).
